# Source: article PMC13494018
# A number with no mark means an inactive call. No rule for the calls is given here.
# B1: d8r1_design_ppi_1245_dldesign_0_cycle0_af2pred (protein)
# chain: SVAEQRAELAAIVDRTLAAAAAEDPRAAGRAGAAELARLLARSSDEVKPAANAAIAAFNTLIRDPAAGAAALEAVRAELA
# B2: d8r1_design_ppi_1301_dldesign_0_cycle1_af2pred (protein)
# chain: AENEADFNALKRVAQSILDRAAELAAAGADRALVERLAASAVQAAELAAEEGTPEEGAALIAETRAAVAAVLAA
# B3: d8r1_design_ppi_1086_dldesign_0_cycle1_af2pred (protein)
# chain: AAAAVAAAAAAGGEAAMAEFLDLSNPEQGKELKDKAAAKVAALAAANPAVAAQINAAYNAQLARGKALAAEARADK
# B4: d8r1_design_ppi_1034_dldesign_0_cycle1_af2pred (protein)
# chain: DQAFTDAAAAAKALAAIPKYKALGDSLAARVAALAAAAAAARAAGAADPATAAEDAAAAAALAAAAKNIGDFAKAMLKAIEEDE
# B5: d8r1_design_ppi_1459_dldesign_0_cycle1_af2pred (protein)
# chain: EKAEKLRKLAKKLKELGKKIAEGDEEEAKKAAKEAAKAAREAGKISPQGKTLEYLGKKTEEAAKAGDKKTAASLADAAAALMEALAD
# B6: d8r1_design_ppi_888_dldesign_0_cycle1_af2pred (protein)
# chain: ATEEEKEKLKKLVEELLKAGKEGTVEEAKKAAEKLVEAAKKASLEAVLAGIAEVAKAAAELAKVNPEAAEVAREAAIELAKIALEKAD
# B7: d8r1_design_ppi_473_dldesign_0_cycle1_af2pred (protein)
# chain: STAEYLAQQQAALDATLAALDAAAAAVRTSAAGKALGDAAKKAMEIAKKLPVSVQLAVAQNQLAALQAAL
# B8: d8r1_design_ppi_259_dldesign_0_cycle1_af2pred (protein)
# chain: AAAAARLATALANAIAGTNTIKKASTAKSASQFLAASTDRLATLYAADPALVAKLRAAAAAAKAGVDAGLAAAKEALAAATAAG
# B9: d8r1_design_ppi_1444_dldesign_0_cycle0_af2pred (protein)
# chain: MEELLARIEEALKRAKEVLKEAKKYSPGAEAIAKAALEAAERALALARAGPERAAEAERELRAAENAIAAAEKLLEA
# B10: d8r1_design_ppi_1231_dldesign_0_cycle1_af2pred (protein)
# chain: MTEEEMAALVQAARDAAKAAAAAAGPAVAPTMAAMVALAEEERDNPGELESIAQSVATAAARAVAAAAAAA
# B11: d8r1_design_ppi_178_dldesign_0_cycle1_af2pred (protein)
# chain: ATEAVAQAIVLAAKRAAALPNAATAVANLAALVALLIEDPRVAEGAVEGAKEAAKALEAAGRTEEAKALLSAAEAAVAETAAKRA
# B12: d8r1_design_ppi_1247_dldesign_0_cycle1_af2pred (protein)
# chain: SSNKETSKLIREAMKIIGESLAAARAAVAAGDKAAAQAAVDAGVAKIEELAKKSKDPATKETLLKLAENLRRQGARVIA
# B13: d8r1_design_ppi_705_dldesign_0_cycle0_af2pred (protein)
# chain: MTPSTRAMLHIGRANAAAQALAADPAAAAAAVAEEMAAAAREAAKASPEVREQNLRAMDAAVAALKAANPAVGAAARAAMEEELARL
# B14: d8r1_design_ppi_1413_dldesign_0_cycle1_af2pred (protein)
# chain: GSLLEELAKKEEELKDEEKMLKAHENALEIGIKKAEEDPAKGAKILENLAKNAEAAAKKASPEIAKKFKELAERAKKAAKEAKKKAA
# B15: d8r1_design_ppi_156_dldesign_0_cycle1_af2pred (protein)
# chain: MEEEKKKEEEEQKEAERMAKALENAIDAIEARVKAAPAAEQPALAKAADNAAAAADVLKKKDPELGQKVKDRANAVLAAARAK
# B16: d8r1_design_ppi_271_dldesign_0_cycle1_af2pred (protein)
# chain: ADAALAALIAEAAQAAYDDGPRGIAALAGALLRAFPSLSAETLAAIIAATAADPAAAAALIAALAAAHPEAAPALAAELRALLAELA
# B17: d8r1_design_ppi_1358_dldesign_0_cycle1_af2pred (protein)
# chain: AAAESAALAAALAALRKTEVGPFARQYIIYRLLAQVAEAKGDEETAKRAKAKAEELAKAYPEAAAAADAALALAQAALAA
# B18: d8r1_design_ppi_1486_dldesign_0_cycle0_af2pred (protein)
# chain: SEELEKAKEEARKARERLLRLAEEAAAVDPAVAAAGRNAAAGAEKLISTGSLGSARAGKAIAEAAARRAEAVLAAAAAA
# B19: d8r1_design_ppi_433_dldesign_0_cycle0_af2pred (protein)
# chain: SEEEERKEIEEEGRAMARALRTSARHHAELAKKDPAAGRAAFDADAAAIRAGATPEQQPLVDAAVAEGRALLDAVEAAL
# B20: d8r1_design_ppi_723_dldesign_0_cycle0_af2pred (protein)
# chain: GGKSIAEIARIHGARTAAAVLAETGDAAAAAKIKAVAEKAAKEIEKASDNYDKMAEIFRKMVEEIEKITAAAKAAAA
# B21: d8r1_design_ppi_1244_dldesign_0_cycle0_af2pred (protein)
# chain: EEEEKEEKETYEKAYYLAKAAINAVNTGKEAAVASGKAALIAAGKLIPEWAAEAKAAKTAEEIKAVAEKLAEAAKKKIE
# B22: d8r1_design_ppi_978_dldesign_0_cycle1_af2pred (protein)
# chain: MKHLEEQRKAAEKVAEKAAKEAEKEIAKVVSEEEAKKLAEKLKEQSKTSNELLVEKHKDLPVEEIEKLAERNAKGLALRALAIAKE
# B23: d8r1_design_ppi_80_dldesign_0_cycle1_af2pred (protein)
# chain: ETPEEKANALFRAFNNVATYAAAKVPALAAAAAAAIAASADPAKLGAAAAAFAAAAAATPAAAALGTSAQAIADKAVATAK
# B24: d8r1_design_ppi_136_dldesign_0_cycle1_af2pred (protein)
# chain: SAAEEAARKSLFAVADSILAANLARAKAAAAAGDAAAAAAALQNTRDGGEMVTKMALARGDEETAAELAARFAAAAAEIAAILAA
# B25: d8r1_design_ppi_460_dldesign_0_cycle1_af2pred (protein)
# chain: DETGERKATALAAISATVAAAKAAIDANAADPAAAQAALDAAKKALAAIAAKSGLPSVKGVAETAAKKLAAYATAVAAAAA
# B26: d8r1_design_ppi_860_dldesign_0_cycle1_af2pred (protein)
# chain: DEAYELAAKALAEAAKLRAAADAALAAAGAAGAVEAAALFTAAVKVLEETAKKLKELGSSLGDFTAAAAEREAARAAARIAAALA
# B27: d8r1_design_ppi_763_dldesign_0_cycle1_af2pred (protein)
# chain: MEKAKELAAKGDALEEEAAKATPEEAAKLYREASKYYAEAARLLLPLGDENPEIGKVVKELMAKASASYQKAVALEA
# B28: d8r1_design_ppi_1429_dldesign_0_cycle0_af2pred (protein)
# chain: SSLESEERLRRMAEGIAERTLRVVERLAKEDLETARRAAENTRGLLAKLGPVAAKIGEETWERAEAILAAIA
# B29: d8r1_design_ppi_179_dldesign_0_cycle0_af2pred (protein)
# chain: STAARNAAAGIAAAAKENPKSGAKLGKGAIDVLAKKDKKEAAEAAKLAAEQAKAAGKEEVAKEMEELAKKVEAEI
# B30: d8r1_design_ppi_290_dldesign_0_cycle0_af2pred (protein)
# chain: SREEAERLKEEIERLAREGIAGDAETAARAMREIHELAIRSTELDPEDAAEVNQKAAEAMLRVGDAREAMLAA
# B31: d8r1_design_ppi_1212_dldesign_0_cycle1_af2pred (protein)
# chain: AAALAEKLVATALAIGDAVLKKYPEAFGAKLAAARALIAADPVAGIRALGEAAAEVAPAEIAPGIRSMLNAIADRAAELLA
# B32: d8r1_design_ppi_877_dldesign_0_cycle0_af2pred (protein)
# chain: ALRAATEALLAEAERLREEILELGRAAESESVRNFAEGVAREVERLIAEAKAAAADPEAALALAQAALRTAREGLAGVRALTAAKAE
# B33: d8r1_design_ppi_217_dldesign_0_cycle1_af2pred (protein)
# chain: GDAVMEAAAAISNAAAAAIAAAKADPAKADEALAAATATAKALADATGKPLVKAVAKGATARVAAVAAAVKAAA
# B34: d8r1_design_ppi_660_dldesign_0_cycle1_af2pred (protein)
# chain: EQAELEALAAAAKAAAAQAYALALASRAQAPAAYAALQQAFALAAQLPEEVAAELKAAAAQALADGLLAREKAE
# B35: d8r1_design_ppi_312_dldesign_0_cycle1_af2pred (protein)
# chain: ALEEALRATAALVGTASQILAKEDPALAKEVAARILATAVKDPAEAAKLLKEVAKEAKERGWPAAEYYAAAAEALKAAAEA
# B36: d8r1_design_ppi_1032_dldesign_0_cycle0_af2pred (protein)
# chain: SEEEENKEKAEALEKAAKNTTAIGDEKAAKDAAGKEKGAKAYNGAAALYEAAAKVSSPERAKEFKAKAAEAKAKAAAAQAAAAA
# B37: d8r1_design_ppi_480_dldesign_0_cycle0_af2pred (protein)
# chain: SEEEERRRRAEEAADEIVAAAKADPAAAAALAAEFVATSSEEERRLLANILAQKAFEDDAGLTALRAFSLALAEAVA
# B38: d8r1_design_ppi_655_dldesign_0_cycle0_af2pred (protein)
# chain: SDAKAAAQAAKNGAESATEKANEYEAKGKATGDKALLAKAKTLYDSAATLYAFGTKESGGEYQANLDAAKAKAAAAAALLA
# Molecular target: PDL1, Q9NZQ7
# Sequence (Q9NZQ7 whole entry): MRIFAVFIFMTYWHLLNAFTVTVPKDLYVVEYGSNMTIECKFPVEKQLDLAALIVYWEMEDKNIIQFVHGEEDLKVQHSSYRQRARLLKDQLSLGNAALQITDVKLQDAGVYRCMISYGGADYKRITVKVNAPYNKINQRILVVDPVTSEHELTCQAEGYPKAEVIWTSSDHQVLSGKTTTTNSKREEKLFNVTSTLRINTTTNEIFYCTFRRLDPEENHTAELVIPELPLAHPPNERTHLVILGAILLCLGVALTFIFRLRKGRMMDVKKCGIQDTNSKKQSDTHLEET
row,Binder,binding in a display sort
1,B1,not found
2,B2,not found
3,B3,not found
4,B4,binds (active)
5,B5,not found
6,B6,not found
7,B7,not found
8,B8,not found
9,B9,not found
10,B10,not found
11,B11,not found
12,B12,not found
13,B13,not found
14,B14,not found
15,B15,not found
16,B16,not found
17,B17,binds (active)
18,B18,not found
19,B19,not found

row,Binder,binding in a display sort
1,B20,not found
2,B21,not found
3,B22,not found
4,B23,not found
5,B24,not found
6,B25,not found
7,B26,not found
8,B27,not found
9,B28,not found
10,B29,not found
11,B30,not found
12,B31,not found
13,B32,not found
14,B33,not found
15,B34,not found
16,B35,not found
17,B36,not found
18,B37,not found
19,B38,not found
